Reference: the supplement of paper PMC10338343
± gives the standard deviation.

system: MILI (PIWIL2) piRISC loaded with piRNA #1 (26 nt); experiment: pre-steady-state target cleavage rate (min^-1); guide: piRNA #1 5'p-UGAGGUAGUAGGUUGUAUAGUAUCCA; MIWI and MILI are mouse PIWI proteins and EfPiwi is from a freshwater sponge; tags in brackets are library labels; higher = faster piRNA-guided slicing of the target; details: auxiliary factor: 500 nM mouse GTSF1
Procedure, shortened: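 Cleave-'n-Seq used a transcribed, DNA-blocked target RNA library at 0.1 nM and active affinity-purified piRISC with one synthetic guide at 1 nM, with or without 500 nM GTSF1 partner protein, in HEPES–potassium acetate buffer at 33 °C for 0–8 or 0–960 min. Uncleaved targets were sequenced and normalised to depth and to weakly complementary targets, and three trials were pooled with k3 capped at 0.0001 min^-1. The pre-steady-state cleavage rate was estimated by a burst-and-steady-state fit.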

| Sequence | pre-steady-state target cleavage rate |
| --- | --- |
| GGAGACCUAUGUAAUCAACCUACUACCUCA | 0.00445 ± 0.003 |
| GGAGACCUAUGAUUACAACGUACUUCCUCA | 0.00374 ± 0.0031 |
| GGAGACCUAUGUAUACAUCCUACUUCCUCA | 0.0795 ± 0.013 |
| GGAGACCUAUGAUAUGUUCCUCCUACCUCA | < 0.0001 |
| GGAGACCUUACAAUACAACCUACUAGCUCA | 0.103 ± 0.013 |
| GGAGACCUAUGAAUACAACCAUCUACCUCA | 0.00333 ± 0.0021 |
| GGAGACCUAACUAUACAACCUACUCACCUCA | 0.147 ± 0.032 |
| GGAGACCUAUGAUUACAAGCUUCUACCUCA | 0.00347 ± 0.0023 |
| GGAGACCUAACUAACAACCUACUACCUCA | 0.0182 ± 0.0067 |
| GGAGACCUUUGUAUACAACCUACUACCUCA | 0.0347 ± 0.0065 |
| GGAGUGGAUACUUUUCAACCUACUACCUCA | 0.156 ± 0.0072 |
| GGAGACCUAACUUUACAACCUACUACGUCA | 0.0224 ± 0.01 |
| GGAGACCUAUGAAUACAACCUACUACCUGCA | 0.00801 ± 0.004 |
| GGAGACCUAACUAUACAACCUACUUCCACA | 0.0458 ± 0.022 |
| GGAGAGGAUUCAAUACAACCUACUACCUCA | 0.132 ± 0.01 |
| GGAGACCUAUGAAUUCAACCUACUACCUCA | 0.00274 ± 0.0019 |
| GGAGACCUAACUAUACAUCCUACUAGCUCA | 0.162 ± 0.042 |
| GGAGACCUAUGUAUACAAACUACUACCUCA | 0.111 ± 0.012 |
| GGAGACCUAACUAUACUUGCUACUACCUCA | 0.0149 ± 0.0044 |
| GGAGACCUAACUAUACAUCCUUCUACCUCA | 0.0117 ± 0.0069 |

| Sequence | pre-steady-state target cleavage rate |
| --- | --- |
| GGAGAGGAUACUAAAGAACCUACUACCUCA | 0.179 ± 0.0099 |
| GGAGACCUAUGAUUACAAGCUACUUCCUCA | 0.0143 ± 0.0037 |
| GGAGACGAUACUAUACAACCUAUACCUCA | 0.0145 ± 0.0044 |
| GGAGACCUAUGUAUCCAACCUACUACCUCA | 0.0333 ± 0.005 |
| GGAGACCAUACUUUUCAACCUACUACCUCA | 0.153 ± 0.015 |
| GGAGACCUAUCUAUACAACCUACUACGACA | 0.0627 ± 0.01 |
| GGAGACGAUACUAUACAACCUACGUACCUCA | 0.108 ± 0.013 |
| GGAGACGAUACAAUACAACCUACUAGCUCA | 0.137 ± 0.023 |
| GGAGACCUAUCUAUACAACCUACUUCCUGA | 0.0608 ± 0.018 |
| GGAGACCUAUGUAUACAACCUACUUACCUCA | 0.0503 ± 0.0043 |
| GGAGUGGAUACUAUACAACCUACUACCACA | 0.113 ± 0.0097 |
| GGAGACCUUACAAUACAAGCUACUACCUCA | 0.191 ± 0.011 |
| GGAGACCAUACUAUAAACCUACUACCUCA | 0.0199 ± 0.0046 |
| GGAGACCUAUCUAUACAACCUACAACGUCA | 0.0102 ± 0.004 |
| GGAGACGAUAGUAUACAACCUUCUACCUCA | 0.00961 ± 0.003 |
| GGAGACCUAUCUAUACUACCUUCUACCUCA | 0.00727 ± 0.003 |
| GGAGACCUAUGUAUACAUCCUACUACCUGA | 0.0651 ± 0.017 |
| GGAGACCUUACUAUACAUGCUACUACCUCA | 0.111 ± 0.0086 |
| GGAGACCUAUGAAUACAAGCAACUACCUCA | 0.00265 ± 0.0026 |
| GGAGUGGAUACUAUACAACCUACUACGAGA | 0.0112 ± 0.004 |
